Test results as given in PubChem BioAssay AID1159580 (chemical genetic matrix, 2015).
Among all 5,500 compounds or so, about 2,000 (36%) were called active. Inconclusive results (about 18%) are left out. Cut-off read from the data, not from the text of the source: active = normalized growth mostly below about 0.91 (no sharp cut-off); inconclusive = no clear call, values can overlap the other calls; inactive = mostly above about 0.92. Some of the results follow.

Test: chemical genetic growth profiling, strain panel (AID 1159580);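 note: tested at 20 µM; growth read once vehicle control cultures reached saturation at 30 °C; 1 = growth at the plate median or of vehicle wells; lower values mean less growth of the strain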
Settings: growth OD

Measured: normalized growth

Cc1onc(-c2c(Cl)cccc2Cl)c1C(=O)N[C@@H]1C(=O)N2[C@@H]1SC(C)(C)[C@@H]2C(=O)O
active: S. cerevisiae deletion strains, locus YKR026C, strain gcn3, active compounds read low 1.47 [resistant]
inactive: S. cerevisiae deletion strains, locus YJR066W, strain TOR1, active compounds read low 0.946 | S. cerevisiae deletion strains, locus YJR075W, strain HOC1, active compounds read low 1.02 | S. cerevisiae deletion strains, locus YKL009W, strain mrt4, active compounds read low 0.986 | S. cerevisiae deletion strains, locus YKL068W, active compounds read low 1.01 | S. cerevisiae deletion strains, locus YKL085W, strain MDH1 (second series), active compounds read low 0.999 | S. cerevisiae deletion strains, locus YKL085W, strain MDH1, active compounds read low 0.999 | S. cerevisiae deletion strains, locus YKL160W, strain elf1, active compounds read low 0.982 | S. cerevisiae deletion strains, locus YKL190W, strain CNB1, active compounds read low 1.01 | S. cerevisiae deletion strains, locus YKR001C, strain vps1, active compounds read low 1 | S. cerevisiae deletion strains, locus YKR091W, strain srl3, active compounds read low 1 | S. cerevisiae deletion strains, locus YLL001W, strain dnm1, active compounds read low 0.962 | S. cerevisiae deletion strains, locus YLL026W, active compounds read low 1 | S. cerevisiae deletion strains, locus YLL041C, strain sdh2, active compounds read low 0.987 | S. cerevisiae deletion strains, locus YLR027C, strain aat2, active compounds read low 0.991 | S. cerevisiae deletion strains, locus YLR039C, strain RIC1, active compounds read low 1.03 | S. cerevisiae deletion strains, locus YLR058C, strain SHM2, active compounds read low 1.02 | S. cerevisiae deletion strains, locus YLR102C, strain apc9, active compounds read low 0.994 | S. cerevisiae deletion strains, locus YLR113W, strain HOG1, active compounds read low 1.06 | S. cerevisiae deletion strains, locus YLR221C, strain rsa3, active compounds read low 1.05 | S. cerevisiae deletion strains, locus YLR258W, strain gsy2, active compounds read low 1.02 | S. cerevisiae deletion strains, locus YLR262C, strain YPT6 (second series), active compounds read low 0.961 | S. cerevisiae deletion strains, locus YLR262C, strain YPT6, active compounds read low 1.02 | S. cerevisiae deletion strains, locus YLR268W, strain sec22, active compounds read low 0.987 | S. cerevisiae deletion strains, locus YLR320W, strain mms22, active compounds read low 1.06 | S. cerevisiae deletion strains, locus YLR330W, strain CHS5, active compounds read low 1.02 | S. cerevisiae deletion strains, locus YLR342W, strain FKS1 (second series), active compounds read low 1.04 | S. cerevisiae deletion strains, locus YLR342W, strain FKS1, active compounds read low 0.979 | S. cerevisiae deletion strains, locus YLR357W, strain rsc2, active compounds read low 0.98 | S. cerevisiae deletion strains, locus YLR370C, strain arc18, active compounds read low 1.01 | S. cerevisiae deletion strains, locus YLR371W, strain rom2, active compounds read low 0.985 | S. cerevisiae deletion strains, locus YLR384C, strain iki3, active compounds read low 0.977 | S. cerevisiae deletion strains, locus YLR418C, strain cdc73, active compounds read low 0.946 | S. cerevisiae deletion strains, locus YML016C, strain PPZ1, active compounds read low 1.02 | S. cerevisiae deletion strains, locus YML032C, strain rad52, active compounds read low 0.987 | S. cerevisiae deletion strains, locus YML120C, strain ndi1, active compounds read low 0.99 | S. cerevisiae deletion strains, locus YML124C, strain tub3, active compounds read low 0.985 | S. cerevisiae deletion strains, locus YMR058W, strain fet3, active compounds read low 1.01 | S. cerevisiae deletion strains, locus YMR078C, strain ctf18, active compounds read low 0.991 | S. cerevisiae deletion strains, locus YMR125W, strain sto1, active compounds read low 0.951 | S. cerevisiae deletion strains, locus YMR129W, active compounds read low 0.997 | S. cerevisiae deletion strains, locus YMR205C, strain PFK2, active compounds read low 0.984 | S. cerevisiae deletion strains, locus YMR223W, strain ubp8, active compounds read low 0.973 | S. cerevisiae deletion strains, locus YMR231W, strain pep5, active compounds read low 0.985 | S. cerevisiae deletion strains, locus YMR307W, strain GAS1, active compounds read low 1.02 | S. cerevisiae deletion strains, locus YNL067W, strain RPL9B, active compounds read low 1 | S. cerevisiae deletion strains, locus YNL071W, strain lat1, active compounds read low 0.998 | S. cerevisiae deletion strains, locus YNL128W, strain TEP1, active compounds read low 1.01 | S. cerevisiae deletion strains, locus YNL183C, strain NPR1, active compounds read low 1 | S. cerevisiae deletion strains, locus YNL209W, strain ssb2, active compounds read low 1.02 | S. cerevisiae deletion strains, locus YNL233W, strain BNI4, active compounds read low 0.997 | S. cerevisiae deletion strains, locus YNL248C, strain rpa49, active compounds read low 1.03 | S. cerevisiae deletion strains, locus YNL250W, strain rad50, active compounds read low 0.989 | S. cerevisiae deletion strains, locus YNL271C, strain bni1, active compounds read low 0.98 | S. cerevisiae deletion strains, locus YNL298W, strain CLA4, active compounds read low 0.999 | S. cerevisiae deletion strains, locus YNL307C, strain MCK1, active compounds read low 0.987 | S. cerevisiae deletion strains, locus YNL322C, strain KRE1 (second series), active compounds read low 0.965 | S. cerevisiae deletion strains, locus YNL322C, strain KRE1, active compounds read low 1.01 | S. cerevisiae deletion strains, locus YNR049C, strain mso1, active compounds read low 0.991 | S. cerevisiae deletion strains, locus YNR052C, strain pop2, active compounds read low 0.997 | S. cerevisiae deletion strains, locus YOL006C, strain TOP1, active compounds read low 1.03 | S. cerevisiae deletion strains, locus YOL012C, strain htz1 1.88 | S. cerevisiae deletion strains, locus YOL147C, strain pex11, active compounds read low 0.987 | S. cerevisiae deletion strains, locus YOR001W, strain rrp6, active compounds read low 0.972 | S. cerevisiae deletion strains, locus YOR061W, strain CKA2, active compounds read low 1.03 | S. cerevisiae deletion strains, locus YOR069W, strain VPS5, active compounds read low 1.02 | S. cerevisiae deletion strains, locus YOR070C, strain gyp1, active compounds read low 1.01 | S. cerevisiae deletion strains, locus YOR080W, strain dia2, active compounds read low 0.967 | S. cerevisiae deletion strains, locus YOR083W, strain WHI5, active compounds read low 0.964 | S. cerevisiae deletion strains, locus YOR106W, strain vam3, active compounds read low 0.957 | S. cerevisiae deletion strains, locus YOR136W, strain idh2, active compounds read low 0.988 | S. cerevisiae deletion strains, locus YOR144C, strain elg1, active compounds read low 0.989 | S. cerevisiae deletion strains, locus YOR184W, strain ser1, active compounds read low 0.978 | S. cerevisiae deletion strains, locus YOR231W, strain MKK1, active compounds read low 1.06 | S. cerevisiae deletion strains, locus YOR265W, strain rbl2, active compounds read low 0.985 | S. cerevisiae deletion strains, locus YOR270C, strain vph1, active compounds read low 0.995 | S. cerevisiae deletion strains, locus YOR290C, strain snf2, active compounds read low 1.03 | S. cerevisiae deletion strains, locus YOR316C, strain cot1, active compounds read low 0.998 | S. cerevisiae deletion strains, locus YPL051W, strain arl3, active compounds read low 1.01 | S. cerevisiae deletion strains, locus YPL078C, strain atp4, active compounds read low 0.951 | S. cerevisiae deletion strains, locus YPL106C, strain sse1, active compounds read low 0.964 | S. cerevisiae deletion strains, locus YPL240C, strain hsp82, active compounds read low 0.998 | S. cerevisiae deletion strains, locus YPL241C, strain CIN2, active compounds read low 1.02 | S. cerevisiae deletion strains, locus YPL256C, strain CLN2, active compounds read low 1.04 | S. cerevisiae deletion strains, locus YPR119W, strain clb2, active compounds read low 0.99 | S. cerevisiae deletion strains, locus YPR141C, strain kar3, active compounds read low 1 | S. cerevisiae deletion strains, locus YPR163C, strain tif3, active compounds read low 0.998 | S. cerevisiae deletion strains, locus YPR167C, strain met16, active compounds read low 0.985 | S. cerevisiae deletion strains, strain wtn01, active compounds read low 0.97 | S. cerevisiae strains, strain wild type, active compounds read low 1.02
